A short description of experiment [1]: qHTS assay for small molecule agonists of the p53 signaling pathway (AID 651631; calls by dose curve; further: nearly all actives have a fitted effect of over 15% in size; further: potency means the concentration at half of the fitted maximal effect). Put shortly:
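HCT-116 p53RE-bla reporter line, 16 h compound treatment at 37 °C, then fluorescence after 2 h with B/G FRET substrate.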
For orientation: qHTS replaces the single test concentration by a dilution series.

Experiment [2] in a line: qHTS assay for small molecules that induce genotoxicity in human embryonic kidney cells expressing luciferase-tagged ATAD5 (AID 651632). Further: nearly all actives have a fitted effect of over 15% in size. In short, it runs like this: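 Concentration-response screen for ATAD5 upregulation in HEK293T luciferase reporter cells; 16 hr treatment at 37C, then luminescence after 30 min with Amplite at room temperature.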
Experiment [3] is described as follows: qHTS assay for small molecule agonists of the p53 signaling pathway - cell viability (AID 651633; calls by dose curve;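 further: p53RE-bla HCT reporter cells with a stable beta-lactamase p53 reporter; series mostly up to about 83 µM; nearly all actives have a fitted effect of over 30% in size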). In short, it runs like this: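 Viability counter-read: CellTiter-Glo luminescence (30 min, room temperature) in the same p53RE-bla plates. These plates had been exposed to compounds for 16 h at 37 C.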
A short description of experiment [4]: qHTS assay for small molecules that induce genotoxicity in human embryonic kidney cells expressing luciferase-tagged ATAD5 - cell viability (AID 651634; calls by dose curve; further: nearly all actives have a fitted effect of over 25% in size). In short, it runs like this:
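15.5 hr compound or vehicle exposure of HEK293T cells expressing luciferase-tagged ATAD5 at 37C; live-cell protease activity is read by fluorescence after 30 min of CellTiter-Fluor.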

Experiment [5] can be described thus: qHTS assay for small molecule disruptors of the mitochondrial membrane potential - cell viability (AID 720634; calls by dose curve;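 further: human HepG2 liver cancer cells; series mostly up to about 83 µM; nearly all actives have a fitted effect of over 20% in size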). Put shortly:
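In this qHTS format, HepG2 cells plated overnight were pinned with compound, incubated 1 hr, and assayed for ATP luminescence with CellTiter-Glo after m-MPI dye addition.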

Experiment [6] is described as follows: qHTS assay for small molecule disruptors of the mitochondrial membrane potential (AID 720635). Further: potency means the concentration at half of the fitted maximal effect. In short, it runs like this:
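Mitochondrial membrane potential tracked with Mito-MPS dye, red aggregates (ex 540/em 590 nm) against green monomers (ex 490/em 535 nm). Compound treatment 1 hr at 37C, dye 30 min in HepG2.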

The nature of experiment [7]: qHTS assay to test for compound auto fluorescence at 590 nm (red) in HepG2 cells (AID 720674). Put shortly: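 Red autofluorescence (Ex/Em 540/590 nm, Rose Bengal sodium equivalents) was measured in HepG2 cells, 2,000 per well in MEM plus 10% FBS, plated overnight at 37 C. Readings were taken 1 hr after adding 23 nL compound or DMSO, at 37 C and 5% CO2.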
Experiment [8] can be described thus: qHTS assay to test for compound auto fluorescence at 535 nm (green) in HepG2 cells (AID 720675).
Experiment [9] can be described thus: qHTS assay to test for compound auto fluorescence at 460 nm (blue) in HEK293 cells (AID 720678). Further: potency means the concentration at half of the fitted maximal effect. Put shortly: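 After cell attachment (4-5 hr, 37C), compounds were pinned onto HEK293 monolayers in 10% dialyzed FBS medium. The blue channel (405/460 nm) was read following overnight culture. Equivalency was calculated against triamterene.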
Experiment [10] in a line: qHTS assay to test for compound auto fluorescence at 590 nm (red) in HEK293 cells (AID 720679). Put shortly:
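Plates of HEK293 cells (10% dialyzed FBS) are treated with 23 nL compound or DMSO vehicle after a 4-5 hr attachment period, incubated overnight at 37C, and read for red fluorescence at 540/590nm.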

Where “and” joins values, the source holds several entries; their conditions need not be identical. Identical values can stand only once. Unmarked numbers belong to inactive results. Records with an inconclusive call do not appear. Calls of active or inactive are those of the source. Unless noted, the call rests on the fitted dose curve; in most records, active means well fitted curve in the direction sought with a large enough effect in the repeat runs; inconclusive means weak or mixed curves; inactive means no such curve, though single readings can be large; an effect the other way counts as inactive or inconclusive.
On the % scale 0 is the no-effect control and ±100 the full control effect; tags describe the fitted curve by direction and shape or compound fluorescence and quenching.

For `NC(CS)C(=O)O` (stereo not drawn), the Potency result in experiment [1], in experiment [2], in experiment [3], in [4], in [5] and in experiment [6] was “inactive” each time. In [9], the Potency entry was “inactive”. Besides, the molecule was called inactive in [7], in [8] and in experiment [10].
For `CSc1nc(NC2CC2)nc(NC(C)(C)C)n1`, the Potency entry in [1], in experiment [2], in experiment [3], in experiment [4], in experiment [5] and in experiment [9] was “inactive” in each case. In experiment [6], the Potency is 8.63 µM (active). Besides, the outcome in experiment [7], in experiment [8] and in experiment [10] was inactive.
With `CCCCCCC(CCCCCCCCCCC(=O)OCC(COC(C)=O)OC(C)=O)OC(C)=O` (stereo not drawn), the Potency result in [1], in [2], in experiment [3], in [4], in experiment [5] and in [6] was “inactive” each time. The Potency entry in experiment [9] is “inactive”. The outcome in [7] and in [8] was inactive.
As to `CN(C)CCn1nnnc1SCC1=C(C(=O)O)N2C(=O)[C@@H](NC(=O)Cc3csc(N)n3)[C@H]2SC1`, the Potency result in experiment [1], in [2], in experiment [3], in experiment [4], in experiment [5] and in experiment [6] was “inactive” in each case. The fluorescence, relative to Rose Bengal in experiment [7] is -0.434% [at 18.6 µM]. Besides, in experiment [8], the fluorescence, % of fluorescein control is -0.0016% [at 18.6 µM]. Further, the fluorescence, % of triamterene in [9] was 0.477% [at 18.6 µM]. Besides, the fluorescence, % of fluorescent control in [10] was -0.137% [at 18.6 µM].
Take `CC(=O)O[C@H](CC(=O)[O-])C[N+](C)(C)C`: the Potency result in experiment [1], in [2], in [3], in experiment [4], in [5] and in experiment [6] was “inactive” each time. Also, the Potency entry in experiment [9] was “inactive”. In addition, the molecule was called inactive in experiment [7], in [8] and in [10].
For the molecule `C=C(C)C1CC=C(C)C(O)C1` (stereo not drawn), the Potency entry in experiment [1], in [2], in [3], in [4], in experiment [5] and in [6] was “inactive” each time. Further, the Potency result in experiment [9] was “inactive”. Besides, the call in experiment [7], in [8] and in [10] was inactive.
Take `COC(C(=O)O)c1ccccc1` (stereo not drawn): the Potency entry in experiment [1], in experiment [2], in experiment [3], in experiment [4], in experiment [5] and in experiment [6] was “inactive” each time. In addition, in experiment [9], the Potency entry was “inactive”. Further, the call in experiment [7], in experiment [8] and in experiment [10] was inactive.
`O=C(O)c1ccccc1S`: the Potency entry in [1], in experiment [2], in experiment [3], in [4], in experiment [5] and in experiment [6] was “inactive” throughout. For the same molecule, the Potency entry in experiment [9] was “inactive”. For the same molecule, the call in [7], in [8] and in experiment [10] was inactive.
As for `CCO[Si](C)(OCC)OCC`, the Potency entry in [1], in experiment [2], in experiment [3], in [4], in experiment [5] and in [6] was “inactive” in each case. In addition, the Potency result in [9] is “inactive”. The molecule was called inactive in experiment [7] and in [10].
`CCCCCCCCCCCCI`: the Potency entry in [1], in [2], in [3], in experiment [4], in experiment [5] and in experiment [6] was “inactive” each time. Also, in [9], the Potency result is “inactive”. The molecule was called inactive in experiment [7], in [8] and in [10].
Take `CC(C)=CCC/C(C)=C/C(=O)O`: the Potency entry in [1], in [2], in experiment [3], in [4], in [5] and in experiment [6] was “inactive” each time. Besides, in experiment [9], the Potency entry is “inactive”. The result in [7], in experiment [8] and in experiment [10] was inactive.
As to `Nc1ccc2cc(S(=O)(=O)O)ccc2c1`, the Potency result in [1], in experiment [2], in experiment [3], in [4], in experiment [5] and in experiment [6] was “inactive” each time. Besides, the call in experiment [7], in experiment [8] and in experiment [10] was inactive. For the same molecule, the Potency in experiment [9] is 31.6 µM [fluorescent] (active).
Turning to `CCCc1ccc(N)cc1`, the Potency result in experiment [1], in experiment [2], in [3], in experiment [4], in experiment [5] and in experiment [6] was “inactive” each time. Besides, the Potency result in experiment [9] is “inactive”. The molecule was called inactive in experiment [7] and in experiment [10].
For `O=S(=O)(O)c1ccccc1O`, the Potency result in [1], in experiment [2], in experiment [3], in [4], in [5] and in experiment [6] was “inactive” in each case. Also, the Potency result in [9] was “inactive”. Further, the outcome in experiment [7], in experiment [8] and in experiment [10] was inactive.
For `COCc1ccc(COC)cc1`, the Potency result in experiment [1], in [2], in experiment [3], in experiment [4], in [5] and in [6] was “inactive” throughout. Moreover, in experiment [9], the Potency result is “inactive”. Besides, the result in experiment [7] and in [10] was inactive.
Take `Nc1nc(F)nc2c1ncn2[C@@H]1O[C@H](CO)[C@@H](O)[C@@H]1O`: the Potency in [1] is 13.3 µM (active) and 8.41 µM (active). For the same molecule, the Potency result in experiment [2], in experiment [3], in experiment [4], in experiment [5], in [6] and in [9] was “inactive” throughout. Moreover, the molecule was called inactive in [7] and in experiment [8].
With `NC(=O)c1ncn([C@@H]2O[C@H](CO)[C@@H](O)[C@H]2O)c1N`, the Potency entry in [1], in [2], in experiment [3], in [4], in [5] and in experiment [6] was “inactive” throughout. Moreover, in experiment [9], the Potency result was “inactive”. For the same molecule, the result in [7] and in [8] was inactive.
As for `CC1=CC(C)C(C=O)C(C)C1` (stereo not drawn), the Potency result in experiment [1], in [2], in experiment [3], in experiment [4], in [5] and in experiment [6] was “inactive” each time. Moreover, the Potency entry in [9] is “inactive”. The call in [7], in [8] and in experiment [10] was inactive.
Take `CC(C)(O)C(=O)c1ccc(OCCO)cc1`: the Potency result in [1], in experiment [2], in [3], in experiment [4], in experiment [5] and in [6] was “inactive” each time. Moreover, in experiment [9], the Potency result was “inactive”. Also, the result in experiment [7], in [8] and in [10] was inactive.
For `COc1cc(C(=O)N2CCOCC2)cc(OC)c1OC`, the Potency result in experiment [1], in experiment [2], in experiment [3], in experiment [4], in experiment [5] and in experiment [6] was “inactive” in each case. Also, the Potency entry in experiment [9] was “inactive”. In addition, the outcome in [7], in experiment [8] and in [10] was inactive.
Regarding `CO[Si](CCCNCCC[Si](OC)(OC)OC)(OC)OC`, the Potency result in [1], in [2], in experiment [3], in [4], in experiment [5] and in experiment [6] was “inactive” throughout. Besides, in experiment [9], the Potency result is “inactive”. Also, the molecule was classed as inactive in experiment [7], in [8] and in experiment [10].
On to `O=[N+]([O-])c1ccc(Oc2ccc([N+](=O)[O-])cc2)cc1`, for which the Potency entry in experiment [1], in [2], in [3], in experiment [4], in [5] and in experiment [9] was “inactive” each time. Moreover, the Potency in experiment [6] was 5.57 µM (active). In addition, the molecule was called inactive in experiment [7] and in [10].
Regarding `COc1ccc(NC(C)=O)cc1`, the Potency result in [1], in [2], in experiment [3], in experiment [4], in [5] and in [6] was “inactive” each time. In [9], the Potency entry is “inactive”. The molecule was called inactive in [7], in experiment [8] and in experiment [10].
